Inconclusive results are not listed. The source made the active and inactive calls. Unless noted, the call rests on the fitted dose curve; in most records, active means well fitted curve in the direction sought with a large enough effect in the repeat runs; inconclusive means weak or mixed curves; inactive means no such curve, though single readings can be large; an effect the other way counts as inactive or inconclusive.
How the values were obtained:
[1] = A CellTox Green Cytotoxicity Assay to monitor cytotoxicity in HepG2 cells - 16 hour (AID 1224876); further: nearly all actives have a fitted effect of over 45% in size
Method in brief: (§1)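 Continuous culture of HepG2 cells with a membrane-impermeant DNA dye; rising fluorescence marks dead cells. Compound exposure lasted up to 40 h at 37 C, with reads every 8 h from 0 h.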

[2] = qHTS RealTime-Glo MT Cell Viability Assay in HepG2 cells - 32 hour (AID 1224877); further: nearly all actives have a fitted effect of over 55% in size
Method in brief: (§2)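 Tox21 10K library screened in qHTS format on HepG2 cells carrying RealTime-Glo reagents. Compounds were added after a 5 h preincubation, and the luminescent signal from continuous culture was measured repeatedly during 40 h treatment.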

[3] = A CellTox Green Cytotoxicity Assay to monitor cytotoxicity in HepG2 cells - 24 hour (AID 1224878); further: nearly all actives have a fitted effect of over 45% in size
Method in brief: as §1

[4] = A CellTox Green Cytotoxicity Assay to monitor cytotoxicity in HepG2 cells - 40 hour (AID 1224879); further: nearly all actives have a fitted effect of over 40% in size
Method in brief: as §1

[5] = qHTS RealTime-Glo MT Cell Viability Assay in HEK293 cells - 0 hour (AID 1224880); further: top concentration of the series differs between compounds; nearly all actives have a fitted effect of over 45% in size
Method in brief: (§3)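 qHTS format; HEK293 cells with NanoLuc/prosubstrate reagent, 37 C/5% CO2 for 5 h pre-dosing; compounds 23 nL in DMSO; luminescence at each time point reflects viable cells.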

[6] = A CellTox Green Cytotoxicity Assay to monitor cytotoxicity in HEK293 cells - 32 hour (AID 1224881); further: nearly all actives have a fitted effect of over 40% in size
Method in brief: (§4)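 Each value comes from one timepoint of a single continuous run in which HEK293 cells with CellTox Green were exposed to compound for up to 40 h at 37 C, dye fluorescence rising with cell death.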

[7] = A CellTox Green Cytotoxicity Assay to monitor cytotoxicity in HepG2 cells - 32 hour (AID 1224883); further: nearly all actives have a fitted effect of over 50% in size
Method in brief: as §1

[8] = A CellTox Green Cytotoxicity Assay to monitor cytotoxicity in HEK293 cells - 8 hour (AID 1224884); further: nearly all actives have a fitted effect of over 35% in size
Method in brief: as §4

[9] = qHTS RealTime-Glo MT Cell Viability Assay in HepG2 cells - 16 hour (AID 1224885); further: nearly all actives have a fitted effect of over 50% in size
Method in brief: as §2

[10] = qHTS RealTime-Glo MT Cell Viability Assay in HEK293 cells - 24 hour (AID 1224886); further: top concentration of the series differs between compounds; nearly all actives have a fitted effect of over 50% in size
Method in brief: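 Luminescence generated by NanoLuc from substrate produced by living HEK293 cells served as the viability signal. Each value reflects the reading at its stated time point during continuous 40 h compound exposure at 37 C.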

[11] = qHTS RealTime-Glo MT Cell Viability Assay in HEK293 cells - 8 hour (AID 1224887); further: top concentration of the series differs between compounds; nearly all actives have a fitted effect of over 50% in size
Method in brief: as §3

[12] = A CellTox Green Cytotoxicity Assay to monitor cytotoxicity in HEK293 cells - 16 hour (AID 1224888); further: nearly all actives have a fitted effect of over 35% in size
Method in brief: as §4

[13] = A CellTox Green Cytotoxicity Assay to monitor cytotoxicity in HepG2 cells - 8 hour (AID 1224890); further: nearly all actives have a fitted effect of over 45% in size
Method in brief: as §1

[14] = qHTS assay to identify small molecule antagonists of the estrogen receptor alpha (ER-alpha) signaling pathway using the BG1 cell line in the presence of 0.1 nM 17-beta-estradiol - cell viability counter screen (AID 1259241); further: nearly all actives have a fitted effect of over 40% in size
Method in brief: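 Following 5 days in phenol red-free medium with charcoal-stripped serum, VM7Luc4E2 cells received test compounds alongside 0.1 nM 17beta-estradiol (final) at 37C for 22 hr. Live cells were then quantified via protease-substrate fluorescence.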

[15] = qHTS assay to identify small molecule antagonists of the androgen receptor (AR) signaling pathway using the MDA cell line in the presence of 0.5 nM R1881 - cell viability counter screen (AID 1259242); further: nearly all actives have a fitted effect of over 45% in size
Method in brief: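 Fluorescence from CellTiter-Fluor, which reports protease activity of live cells, was read 30 min after reagent addition to MDA-kb2 cells that had been incubated 16 hr with compound and 0.5 nM R1881.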

[16] = molecular target: Estrogen receptor (Homo sapiens) (UniProt P03372); test: qHTS assay to identify small molecule antagonists of the estrogen receptor alpha (ER-alpha) signaling pathway using the BG1 cell line in the presence of 0.1 nM 17-beta-estradiol (AID 1259244); further: nearly all actives have a fitted effect of over 50% in size
Chain of Estrogen receptor (Homo sapiens) (P03372 whole entry, looked up): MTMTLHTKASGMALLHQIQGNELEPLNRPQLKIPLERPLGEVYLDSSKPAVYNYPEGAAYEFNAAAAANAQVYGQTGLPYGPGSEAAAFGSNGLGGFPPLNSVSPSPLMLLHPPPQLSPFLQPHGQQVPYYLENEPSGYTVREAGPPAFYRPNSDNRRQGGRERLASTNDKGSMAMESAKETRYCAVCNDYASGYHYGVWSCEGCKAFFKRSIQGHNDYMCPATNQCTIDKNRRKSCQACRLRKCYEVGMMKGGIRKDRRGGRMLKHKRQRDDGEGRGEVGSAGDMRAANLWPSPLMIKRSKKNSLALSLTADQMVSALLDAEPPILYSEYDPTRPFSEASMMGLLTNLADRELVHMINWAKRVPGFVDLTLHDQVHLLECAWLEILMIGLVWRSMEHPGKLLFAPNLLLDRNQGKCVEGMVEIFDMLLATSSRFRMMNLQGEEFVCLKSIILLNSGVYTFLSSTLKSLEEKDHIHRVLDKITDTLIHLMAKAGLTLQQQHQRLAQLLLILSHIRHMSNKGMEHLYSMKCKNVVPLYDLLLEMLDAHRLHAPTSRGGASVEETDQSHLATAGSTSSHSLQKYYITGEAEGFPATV
Method in brief: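 Quantitative high-throughput screen in VM7Luc4E2 cells: compound plus 0.1 nM E2 (final), 22 h, 37C, 5% CO2; ONE-Glo added, 30 min room temperature, luminescence measured.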

[17] = qHTS assay to identify small molecule phospholipidosis (PLD) inducers (AID 1259344; active means well fitted curve in the direction sought with a large enough effect; an effect the other way counts as inactive or inconclusive)
Method in brief: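 Phospholipidosis is scored by imaging LipidTOX-stained pits in HepG2 cells exposed to compound for 24 h at 37 C; pit counts and integrated intensities per well and per cell serve as outputs.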

[18] = qHTS RealTime-Glo MT Cell Viability Assay in HepG2 cells - 0 hour (AID 1224889); further: nearly all actives have a fitted effect of over 50% in size
Method in brief: as §2

[19] = A CellTox Green Cytotoxicity Assay to monitor cytotoxicity in HepG2 cells - 0 hour (AID 1224882); further: nearly all actives have a fitted effect of over 35% in size
Method in brief: as §1

[20] = molecular target: Androgen receptor (Homo sapiens) (UniProt P10275); test: qHTS assay to identify small molecule antagonists of the androgen receptor (AR) signaling pathway using the MDA cell line in the presence of 0.5 nM R1881 (AID 1259243); further: nearly all actives have a fitted effect of over 50% in size
Chain of Androgen receptor (Homo sapiens) (P10275 whole entry, looked up): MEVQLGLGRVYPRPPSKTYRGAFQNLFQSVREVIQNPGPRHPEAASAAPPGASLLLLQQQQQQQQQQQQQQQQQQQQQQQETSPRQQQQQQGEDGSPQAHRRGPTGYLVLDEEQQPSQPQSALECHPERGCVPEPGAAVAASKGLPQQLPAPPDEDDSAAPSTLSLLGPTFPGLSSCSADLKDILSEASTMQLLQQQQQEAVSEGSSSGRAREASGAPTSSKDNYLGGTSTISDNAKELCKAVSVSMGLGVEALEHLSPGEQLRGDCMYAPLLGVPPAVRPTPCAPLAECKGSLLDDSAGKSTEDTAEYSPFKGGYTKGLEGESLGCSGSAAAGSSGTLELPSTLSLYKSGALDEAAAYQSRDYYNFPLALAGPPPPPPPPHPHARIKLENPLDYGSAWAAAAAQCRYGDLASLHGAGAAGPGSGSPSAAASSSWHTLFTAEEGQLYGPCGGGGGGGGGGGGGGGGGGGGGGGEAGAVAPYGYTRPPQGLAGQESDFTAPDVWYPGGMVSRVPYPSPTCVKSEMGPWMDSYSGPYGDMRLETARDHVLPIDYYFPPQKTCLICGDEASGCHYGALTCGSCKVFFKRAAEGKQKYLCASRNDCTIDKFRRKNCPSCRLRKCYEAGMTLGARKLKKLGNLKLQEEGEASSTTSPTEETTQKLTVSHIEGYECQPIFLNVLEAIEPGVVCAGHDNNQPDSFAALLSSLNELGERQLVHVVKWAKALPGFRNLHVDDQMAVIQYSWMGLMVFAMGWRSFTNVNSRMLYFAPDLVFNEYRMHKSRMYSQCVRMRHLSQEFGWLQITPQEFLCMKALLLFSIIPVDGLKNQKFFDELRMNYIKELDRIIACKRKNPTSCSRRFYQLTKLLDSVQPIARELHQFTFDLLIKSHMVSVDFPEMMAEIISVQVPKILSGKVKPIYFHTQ
Method in brief: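 Inhibition of R1881 (0.5 nM final) induced reporter signal was measured in human MDA-kb2 cells; note the MMTV promoter also responds to GR. Exposure lasted 16 hr at 37C.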
On the % scale 0 is the no-effect control and ±100 the full control effect.

CC(C)Cn1cnc2c1c(=O)n(C)c(=O)n2C
inactive: Potency [1] | outcome [2] | Potency [3] | Potency [4] | Potency [5] | Potency [6] | Potency [7] | Potency [8] | outcome [9] | Potency [10] | Potency [11] | Potency [12] | Potency [13] | outcome [14] | outcome [15] | outcome [16] | outcome [17]

CCCCCCCCCCCCCCCCCCOCCO
inactive: cytotoxicity increase [1] 0.179% [at 15.8 µM] | activity change, negative = cytotoxic [2] -5.24% [at 15.8 µM] | cytotoxicity [3] 0.951% [at 15.8 µM] | cytotoxicity increase [4] 2.96% [at 15.8 µM] | activity change, negative = cytotoxicity [5] 18.7% [at 15.8 µM] | cytotoxicity increase [6] 8.15% [at 15.8 µM] | cytotoxicity increase [7] 1.19% [at 15.8 µM] | activity change, negative = cytotoxic [9] 1.39% [at 15.8 µM] | activity change, negative = cytotoxicity [10] -7.08% [at 15.8 µM] | activity change, negative = cytotoxicity [11] 1.44% [at 15.8 µM] | activity change [12] 5.03% [at 15.8 µM, hits give high values] | cytotoxicity increase [13] -4.91% [at 15.8 µM] | activity change, negative = cytotoxicity [14] 4.04% [at 19 µM] | viability change, negative = cytotoxic [15] -0.694% [at 19 µM] | activity change, negative = inhibition [16] -1.58% [at 19 µM]

CCOCCOCC
inactive: Potency [1] | outcome [2] | Potency [3] | Potency [4] | Potency [5] | Potency [6] | Potency [7] | Potency [8] | outcome [9] | Potency [10] | Potency [11] | Potency [12] | Potency [18] | Potency [13] | outcome [14] | outcome [15] | outcome [16]

CCCCCCCCCOC(=O)c1ccccc1C(=O)OCCCCCCCCC
inactive: Potency [1] | outcome [2] | Potency [3] | Potency [4] | Potency [5] | Potency [19] | Potency [7] | Potency [8] | outcome [9] | Potency [10] | Potency [11] | Potency [12] | Potency [18] | Potency [13] | outcome [14] | outcome [15] | Potency [20] | outcome [16]

CC1CC(=O)CC(C)(C)C1 (stereo not drawn)
inactive: Potency [1] | outcome [2] | Potency [3] | Potency [4] | Potency [5] | Potency [19] | Potency [7] | Potency [8] | outcome [9] | Potency [10] | Potency [11] | Potency [12] | Potency [18] | Potency [13] | outcome [14] | outcome [15] | outcome [16]

CC(CO)(CO)CO
inactive: Potency [1] | outcome [2] | Potency [3] | Potency [4] | Potency [5] | Potency [6] | Potency [7] | outcome [9] | Potency [10] | Potency [11] | Potency [12] | Potency [18] | Potency [13] | outcome [14] | outcome [15] | outcome [16]

C=CCCCC
inactive: Potency [1] | outcome [2] | Potency [3] | Potency [4] | Potency [5] | Potency [6] | Potency [19] | Potency [8] | outcome [9] | Potency [11] | Potency [12] | Potency [18] | Potency [13] | outcome [14] | outcome [15] | outcome [16]

O=C1c2ccccc2C(=O)c2cc(Cl)ccc21
inactive: cytotoxicity increase [1] -1.12% [at 6.97 µM] | activity change, negative = cytotoxic [2] -5.12% [at 6.97 µM] | cytotoxicity [3] 0.241% [at 6.97 µM] | activity change, negative = cytotoxicity [5] 3.49% [at 6.97 µM] | cytotoxicity increase [6] -1.78% [at 6.97 µM] | cytotoxicity [19] 3.98% [at 6.97 µM] | cytotoxicity increase [7] 0.512% [at 6.97 µM] | cytotoxicity increase [8] -6.44% [at 6.97 µM] | activity change, negative = cytotoxic [9] 1.7% [at 6.97 µM] | activity change, negative = cytotoxicity [10] 2.92% [at 6.97 µM] | activity change, negative = cytotoxicity [11] 6.4% [at 6.97 µM] | activity change [12] -0.237% [at 6.97 µM, hits give high values] | activity change, negative = cytotoxicity [18] 1.38% [at 6.97 µM] | cytotoxicity increase [13] -0.731% [at 6.97 µM] | activity change, negative = cytotoxicity [14] 1.79% [at 8.39 µM] | viability change, negative = cytotoxic [15] 2.58% [at 8.39 µM] | activity change, negative = inhibition [16] 6.71% [at 8.39 µM]

Reference: PubChem BioAssay (Tox21)
